# PubChem BioAssay AID1439 (NMMLSC, 2008)
# About 770 (0.35%) of roughly 220,000 compounds were called active. About 15% were inconclusive and are not listed. Shown is part of a subset that was picked to be rich in actives. Unmarked numbers belong to inactive results. Rule as the data show it: active = binding response below about 49% or above about 150%; inconclusive = no clear call, values can overlap the other calls; inactive = in between.
# Molecular target: Guanine nucleotide-binding protein G(o) subunit alpha (Homo sapiens) (UniProt P09471)
# Sequence (P09471 whole entry, looked up): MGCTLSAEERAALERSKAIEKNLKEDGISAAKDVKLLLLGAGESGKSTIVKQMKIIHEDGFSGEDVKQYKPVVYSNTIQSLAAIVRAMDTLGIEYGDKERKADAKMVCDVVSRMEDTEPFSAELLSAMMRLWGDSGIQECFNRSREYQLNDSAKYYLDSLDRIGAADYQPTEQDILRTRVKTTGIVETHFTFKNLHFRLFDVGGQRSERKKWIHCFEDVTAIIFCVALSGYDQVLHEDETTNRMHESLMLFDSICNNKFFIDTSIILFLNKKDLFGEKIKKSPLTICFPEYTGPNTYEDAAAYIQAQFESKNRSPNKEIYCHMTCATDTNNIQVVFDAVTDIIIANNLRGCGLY
# Assay: compounds changing RGS7 association with Galphao – biochemical, multiplexed bead flow cytometry, primary screen (AID 1439);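 also: fluorescent Galphao held in activated GDP-AlF4 state binding bead-coupled RGS7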
# Details: at 10 µM, actives lie on both sides
row,Structure (SMILES),binding response (% of control)
1,C=CCN1C2CCCC1CC(NC(=S)Nc1cccc(OC)c1)C2 (stereo unspecified),102%
2,CC(C)(C)CN1CCNC(=O)C1CC(=O)NC1Cc2ccccc2C1 (stereo unspecified),85.9%
3,Cn1c(CCN2CCCCCC2)nc2cc(NC(=O)Nc3ccccc3)ccc21,106%
4,O=C(Nc1cccc(F)c1)c1ccc(S(=O)(=O)N2CCCC2)cc1,97.7%
5,CCOC(=O)N1CCN(C(=O)COc2ccc(Cl)cc2C)CC1,102%
6,Cc1ccc(NC(=O)c2cccnc2C(=O)Nc2ccc(C)cc2)cc1,106%
7,O=C(Nc1ccccc1)c1cccnc1Nc1ccccc1,99.9%
8,COc1ccc(C(=O)CSc2nc(C)cc(C)n2)cc1[N+](=O)[O-],103%
9,O=C(CSc1ccc2nnc(-c3ccccc3)n2n1)N1CCCc2ccccc21,207% (active)
10,COc1cc(/C=C/C(=O)N2c3ccccc3Sc3ccc(C(F)(F)F)cc32)cc(OC)c1OC,104%
11,OCCC1CN(Cc2ccccc2-c2ccco2)CCN1Cc1ccsc1 (stereo unspecified),95.9%
12,COc1cc2c(cc1OC)CN(C(=O)c1ccc(S(=O)(=O)N3CCCCCC3)cc1)CC2,89.7%
13,C/C(=N\NC(=O)c1cccc(N2CCCC2=O)c1)c1ccc(N)cc1,102%
14,CSc1ccc(C(=O)C2CCCN(C(=O)c3ccc(C)nc3)C2)cc1 (stereo unspecified),96%
15,CCCNC(=O)c1c(Cl)cnn1-c1ccc(C)cc1,96.6%
16,Cc1ccc(C(=O)Nc2ccc(C)c(S(=O)(=O)N(C)C)c2)s1,99.1%
17,CC(C)N1CCC(N2CCN(Cc3cccnc3)CC2CCO)CC1 (stereo unspecified),100%
18,Cc1cc(C)nc(/N=C2\NC(=O)CC(C(=O)O)N2c2ccc(Cl)cc2Cl)n1 (stereo unspecified),170% (active)
19,O=C(COc1ccc(Cl)cc1)N1CCN(c2cccc(C(F)(F)F)c2)CC1,104%
20,COC(=O)CN1C(=O)N/C(=C/c2ccc(OC)c(C)c2OC)C1=O,103%
21,N#Cc1nc(COc2ccc(-c3ccccc3)cc2)oc1NCc1cccnc1,202% (active)
22,CCOc1cc(NC(=O)c2ccccn2)c(OCC)cc1NC(=O)c1ccc(OC)cc1,107%
23,COc1cc(C2/C(=C(\O)c3ccc4c(c3)CC(C)O4)C(=O)C(=O)N2Cc2ccco2)ccc1O (stereo unspecified),17.7% [inhibitor] (active)
24,O=C(CN1CCCCC1)N1c2ccccc2Sc2ccc(C(F)(F)F)cc21,27.5% [inhibitor] (active)
25,O=C(Nc1ccccc1Cl)c1ccccc1S(=O)(=O)c1ccccc1[N+](=O)[O-],90.2%
26,CN(C)S(=O)(=O)Oc1ccccc1C(=O)Nc1ccccc1Cl,223% (active)
